Several values for one entry are separate records, joined by “and”; a condition that tells them apart may be missing. Equal entries are not always repeated. Results filed as inconclusive are left out. More than one record can exist for a structure, and the calls need not agree. Activity calls are given as the source filed them. Unless noted, calls come from the whole dose curve; as a rule, active = well fitted curve in the direction sought with a large enough effect in the repeat runs; inconclusive = weak or mixed curves; inactive = no such curve, though single readings can be large; an effect the other way counts as inactive or inconclusive.

The nature of test [1]: qHTS assay to identify small molecule antagonists of the vitamin D receptor (VDR) signaling pathway - cell viability counter screen (AID 743225). Note: nearly all actives have a fitted effect of over 50% in size. Conditions: VDR-bla HEK293T viability, CellTiter-Glo luminescence, 16 h; series mostly up to 61 µM. The procedure, abridged: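 VDR-bla HEK 293T cells, 4 h pre-incubation at 37C, then compound plus 1-alpha,25-dihydroxyvitamin D3 (3 nM final) for 16 h. After the beta-lactamase FRET read, CellTiter-Glo was added to the same wells; luminescence after 30 min at room temperature.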
On the technique in general: qHTS replaces the single test concentration by a dilution series.

Test [2] in a line: qHTS assay to identify small molecule agonists of the NFkB signaling pathway (AID 1159509; active = well fitted curve in the direction sought with a large enough effect in the signal ratio in the repeat runs, not every such curve was filed as active; the % refers to the signal ratio). The settings on record: NFkB-bla ME-180 cells, beta-lactamase FRET ratio, 5 h; series mostly up to 61 µM. In a few lines:
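After overnight attachment, reporter cells received test compounds, DMSO or positive controls and were incubated 5 hr at 37 C. FRET substrate was then added for 1.5 hr at room temperature before dual-emission fluorescence reading.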

Test [3] in a line: qHTS assay to identify small molecule agonists of the NFkB signaling pathway - cell viability counter screen (AID 1159515; calls by dose curve; note: nearly all actives have a fitted effect of over 55% in size). Conditions: NFkB-bla ME-180 viability, CellTiter-Glo luminescence, 5 h; series mostly up to 61 µM. The procedure, abridged: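 Using the same wells as the NFkB reporter read, ME-180 NFkB-bla cells given compounds for 5 hr were assessed for viability via CellTiter-Glo, with luminescence taken after a 30 min room-temperature incubation.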

The nature of test [4]: qHTS assay to identify small molecule agonists of the endoplasmic reticulum stress response signaling pathway - cell viability counter screen (AID 1159517; calls by dose curve; note: nearly all actives have a fitted effect of over 50% in size). The settings on record: ESRE-bla HeLa viability, CellTiter-Glo luminescence, 5 h; series mostly up to 61 µM. In a few lines: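 Counter-screen wells were identical to the reporter wells. Cells were plated at 1,500 per well and dosed for 5 hr, then read for luminescence 30 min after CellTiter-Glo addition.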

Test [5] in a line: qHTS assay to identify small molecule antagonists of the retinoid-related orphan receptor gamma (ROR-gamma) signaling pathway - cell viability counter screen (AID 1159520). Note: nearly all actives have a fitted effect of over 50% in size. Note: potency is the fitted concentration of half-maximal effect. The settings on record: Tet-on RORgamma CHO cells viability, ATP luminescence, 16 h; series mostly up to 92.4 µM. In a few lines: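 Tet-on ROR gamma CHO cells were given compounds for 2 hr, then doxycycline hyclate at 1 uM final, and incubated 16 hr at 37 C. Viability was measured as ATP content by CellTiter-Glo luminescence.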

In test [6] the target is Nuclear receptor ROR-gamma (Homo sapiens) (UniProt P51449). The experiment in a line: qHTS assay to identify small molecule antagonists of the retinoid-related orphan receptor gamma (ROR-gamma) signaling pathway (AID 1159521; note: nearly all actives have a fitted effect of over 50% in size; note: potency is the fitted concentration of half-maximal effect). Conditions: Tet-on RORgamma CHO cells, RORE-luciferase, 16 h; series mostly up to 92.4 µM. The procedure, abridged:
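Tet-on RORγ CHO cells carrying a ROR response element–luciferase reporter were pretreated with compounds for 2 h, then induced with 1 uM (final) doxycycline hyclate for 16 h at 37 C. Antagonism was read as decreased ONE-Glo luminescence.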

A short description of test [7]: qHTS assay to identify small molecule agonists of the AP-1 signaling pathway (AID 1159526; calls by dose curve). The settings on record: ME-180 AP-1-bla reporter, beta-lactamase FRET ratio, 5 h; series mostly up to 76.8 µM.
A short description of test [8]: qHTS assay to identify small molecule agonists of the endoplasmic reticulum stress response signaling pathway (AID 1159516; active = well fitted activation curve with a large enough effect in the signal ratio in the repeat runs, not every such curve was filed as active; the % refers to the signal ratio; note: potency is the fitted concentration of half-maximal effect). Conditions: ESRE-bla HeLa, ER stress beta-lactamase reporter, 5 h; series mostly up to 61 µM. In a few lines: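 An ESRE-bla HeLa cell assay: compounds were pin-transferred from DMSO onto overnight-plated cells and left 5 hr at 37 C. Substrate was then loaded for 2 hr at room temperature before reading fluorescence at 460 nm and 530 nm.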

For test [9], the target named is Retinoic acid receptor RXR-alpha (Homo sapiens) (UniProt P19793). The experiment in a line: qHTS assay to identify small molecule agonists of the RXR signaling pathway (AID 1159527; calls by dose curve; note: nearly all actives have a fitted effect of over 35% in size; note: potency is the fitted concentration of half-maximal effect). The settings on record: HEK293T RXRa-UAS-bla, beta-lactamase ratio, 16 h; series mostly up to 76.8 µM. The procedure, abridged: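 GeneBLAzer RXR-alpha-UAS-bla HEK 293T cells in medium with 2% charcoal-stripped FBS, pre-incubated 5 hr at 37 C, then exposed to compounds 16 hr. Beta-lactamase reporter read by FRET substrate, 2 hr room temperature, 460/530 nm emission.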
Chain of Retinoic acid receptor RXR-alpha (Homo sapiens) (P19793 whole entry, looked up): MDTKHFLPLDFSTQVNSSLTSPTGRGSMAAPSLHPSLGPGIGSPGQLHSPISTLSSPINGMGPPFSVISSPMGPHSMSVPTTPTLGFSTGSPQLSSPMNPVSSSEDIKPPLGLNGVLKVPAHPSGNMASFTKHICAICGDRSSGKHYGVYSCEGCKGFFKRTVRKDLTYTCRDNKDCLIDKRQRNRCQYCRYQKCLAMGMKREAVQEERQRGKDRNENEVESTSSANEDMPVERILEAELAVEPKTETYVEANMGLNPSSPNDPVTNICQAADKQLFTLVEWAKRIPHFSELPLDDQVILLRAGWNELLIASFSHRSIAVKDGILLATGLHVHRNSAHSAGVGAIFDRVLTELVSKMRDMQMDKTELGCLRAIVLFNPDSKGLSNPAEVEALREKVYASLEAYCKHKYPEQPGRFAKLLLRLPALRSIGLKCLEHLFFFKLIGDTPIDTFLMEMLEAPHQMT

Test [10] is described as follows: qHTS assay to identify small molecule agonists of the AP-1 signaling pathway - cell viability counter screen (AID 1159525; calls by dose curve; note: nearly all actives have a fitted effect of over 55% in size; note: potency is the fitted concentration of half-maximal effect). The settings on record: ME-180 (cervical carcinoma) AP-1-bla cells viability, ATP luminescence, 5 h; series mostly up to 76.8 µM. The procedure, abridged: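 AP-1-bla ME-180 cells in Opti-MEM with 0.5% dialyzed FBS, compound exposure 5 h at 37 C in 15-point titration. Viability read in the same wells as ATP content by CellTiter-Glo luminescence, normalised to tetra-n-octylammonium bromide and DMSO controls.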

In the case of `Nc1ncn([C@@H]2O[C@H](CO)[C@@H](O)[C@H]2O)c(=O)n1`, the Potency entry in test [1], in test [3] and in [4] was “inactive” throughout. In addition, the outcome in [2] and in test [7] was inactive. Also, the Potency in test [5] is 3.44 µM (active) and 4.22 µM (active); in [6], 1.72 µM (active) and 3.35 µM (active).

Turning to `c1ccc2c(c1)c1cccc3ccc4cccc2c4c31`, the Potency entry in test [1], in test [3], in [5] and in [6] was “inactive” in each case. Also, the result in [2] and in [7] was inactive. For the same molecule, the Potency is 48.6 µM (active) in test [8]; 43.4 µM (active) and inactive in [9].

In the case of `OC1CCCCCCCCCCC1`, the Potency result in [1], in test [3], in [4], in [5], in test [6] and in [10] was “inactive” throughout. The outcome in test [2] was inactive.

Consider `Oc1ccc(O)cc1`, for which the Potency entry in test [1] and in [9] was “inactive” throughout. In addition, the result in test [2] and in test [7] was inactive. In addition, in test [6], the Potency is 21.6 µM (active) and 38.6 µM (active) and 23.7 µM (active).

With `CC(=O)Oc1ccccc1C(=O)Nc1ncc([N+](=O)[O-])s1`, the outcome in test [2] and in test [7] was inactive. The Potency result in test [3] and in test [6] was “inactive” each time. Besides, in [5], the Potency was 3.93 µM (active) and 5.31 µM (active).

As for `C#C[C@]1(O)CC[C@H]2[C@@H]3CCC4=Cc5oncc5C[C@]4(C)[C@H]3CC[C@@]21C`, the Potency entry in [1], in test [8] and in [5] was “inactive” throughout. In addition, the outcome in test [2] and in test [7] was inactive. Further, the Potency was 17.2 µM (active) and 16.8 µM (active) in [6]; 54.9 µM (active) and inactive in [10].

Take `COc1cc([C@@H]2c3cc4c(cc3[C@H](O)[C@H]3COC(=O)[C@H]23)OCO4)cc(OC)c1OC`: the Potency result in test [1], in test [3], in [4], in [5] and in test [10] was “inactive” in each case. In addition, in test [2], the outcome was inactive. Further, the Potency in test [6] is 30.6 nM (active).

In the case of `O=C(c1ccccc1)c1ccc(O)cc1O`, the Potency result in test [1], in test [3], in test [8] and in test [5] was “inactive” each time. For the same molecule, the result in test [2] and in [7] was inactive. Further, the Potency in test [6] is 55.5 µM (active) and inactive.

As for `O=C1OC2(c3cc(Br)c(O)c(Br)c3Oc3c2cc(Br)c(O)c3Br)c2c(Cl)c(Cl)c(Cl)c(Cl)c21`, the Potency result in [1], in [3], in [5] and in test [10] was “inactive” throughout. Also, the outcome in test [2] and in [7] was inactive.

`C#C[C@]1(O)CC[C@H]2[C@@H]3CCc4cc(OC)ccc4[C@H]3CC[C@@]21C`: the Potency result in test [1], in [3], in [8], in test [5], in test [6] and in test [10] was “inactive” in each case. The Potency result in test [9] is “inactive”. The outcome in test [2] was inactive.

For `C=CC(C)(CCC=C(C)C)OC(C)=O` (stereo unspecified), the Potency result in test [1], in test [3], in [8], in test [5], in [6] and in test [9] was “inactive” throughout. The outcome in [2] and in [7] was inactive.

In the case of `Cc1cc2nc3c(=O)[nH]c(=O)nc-3n(C[C@H](O)[C@H](O)[C@H](O)CO)c2cc1C`, the Potency entry in test [1], in test [3], in test [8], in test [5] and in test [6] was “inactive” in each case. Further, the outcome in [2] and in test [7] was inactive.

For the molecule `O=C1c2cccc(O)c2C(=O)c2c(O)cccc21`, the Potency result in [1], in [3], in test [4], in test [5], in test [6] and in test [10] was “inactive” each time. The outcome in test [2] was inactive.

With `CCCCC/C=C/C=C/C=O`, the result in test [2] and in test [7] was inactive. The Potency result in test [3], in [4], in [6], in test [10] and in test [9] was “inactive” in each case.

Turning to `Cc1c(OCC(F)(F)F)ccnc1CS(=O)c1nc2ccccc2[nH]1` (stereo unspecified), the Potency entry in test [1], in [3], in test [8], in test [5] and in [6] was “inactive” in each case. The result in [2] and in test [7] was inactive.

Consider `COc1cccc2c1C(=O)c1c(O)c3c(c(O)c1C2=O)C[C@@](O)(C(=O)CO)C[C@@H]3O[C@H]1C[C@H](N)[C@H](O)[C@H](C)O1`, for which the Potency entry in [1], in [3], in test [4], in [6] and in test [10] was “inactive” each time. For the same molecule, the outcome in [2] and in test [7] was inactive. Further, in test [5], the Potency entry was “inactive and 26.6 µM (active)”.

(Values after PubChem BioAssay (Tox21).)
